# MPTP block = blocks calcium-induced mitochondrial swelling; 360,000 compounds, 1.4% hits; isolated mouse mitochondria, Ca2+ swelling absorbance, 30 min; inhibition, % at 10 µM; AID 602449;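 active = inhibition of 50% or more, scaled per plate between neutral and stimulator controls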
# CRFBP-R2 agonist = agonists of human CRF-binding protein/CRF-R2 receptor complex; HEK293 CRF-R2/CRF-BP, calcium dye fluorescence (FLIPR); percent of saturating CRF peptide response; activation, % at 13.2 µM; 350,000 compounds, 0.46% hits; AID 588473;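 active = activation of at least 50%, plus an integration ratio under a set limit after plate pattern correction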
# ANO1 activ = mouse TMEM16A channel activation, primary screen | B-score at 10 µM | Q8BHY3 | AID 623877 | 340,000 compounds, 0.3% hits | HEK293 TMEM16A/YFP-H148Q/I152L, iodide quench fluorescence; stronger effect = lower value;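 active = fluorescence-ratio B-score plate-corrected deviation score at least 3 library SD below zero, with starting fluorescence score within 5 deviations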;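 note: channel opened by trigger with iodide after compound preincubation; score built on the fluorescence ratio of max minus min over baseline; more negative score means more quench and so TMEM16A activation or potentiation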
# Target sequence (Q8BHY3 whole entry, looked up): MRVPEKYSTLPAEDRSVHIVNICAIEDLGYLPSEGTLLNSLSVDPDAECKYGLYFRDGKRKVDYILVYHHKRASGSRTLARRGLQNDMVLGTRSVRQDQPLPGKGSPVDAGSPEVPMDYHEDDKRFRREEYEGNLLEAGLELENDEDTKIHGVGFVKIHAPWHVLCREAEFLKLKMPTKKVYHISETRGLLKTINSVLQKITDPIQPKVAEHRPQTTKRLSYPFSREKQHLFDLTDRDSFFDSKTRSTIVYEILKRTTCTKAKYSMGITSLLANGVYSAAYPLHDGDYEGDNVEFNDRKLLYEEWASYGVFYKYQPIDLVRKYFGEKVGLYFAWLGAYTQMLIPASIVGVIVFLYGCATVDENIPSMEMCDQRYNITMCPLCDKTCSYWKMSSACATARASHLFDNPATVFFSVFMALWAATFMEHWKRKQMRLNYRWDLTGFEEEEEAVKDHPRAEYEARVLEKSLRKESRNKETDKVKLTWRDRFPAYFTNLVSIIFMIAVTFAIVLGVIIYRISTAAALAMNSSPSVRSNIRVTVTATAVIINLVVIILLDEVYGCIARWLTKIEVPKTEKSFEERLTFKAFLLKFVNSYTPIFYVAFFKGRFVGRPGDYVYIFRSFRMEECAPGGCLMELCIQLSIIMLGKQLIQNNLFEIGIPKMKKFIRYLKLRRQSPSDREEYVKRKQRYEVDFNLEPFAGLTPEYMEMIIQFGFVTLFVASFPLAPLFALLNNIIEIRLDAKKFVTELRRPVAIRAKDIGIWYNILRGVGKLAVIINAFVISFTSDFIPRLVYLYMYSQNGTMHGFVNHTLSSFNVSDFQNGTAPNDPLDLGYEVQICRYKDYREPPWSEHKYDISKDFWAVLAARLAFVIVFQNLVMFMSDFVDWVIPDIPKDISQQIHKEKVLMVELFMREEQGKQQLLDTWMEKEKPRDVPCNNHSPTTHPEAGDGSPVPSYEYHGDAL
# GRIN3A LBD mod = NR3A (human) ligand-binding domain modulation | NR3A LBD differential scanning fluorimetry, Tm shift; 0% = protein alone, 100% = glycine-bound protein | Tm shift relative to glycine control, % at 25 µM | 340,000 compounds, 2.5% hits | AID 1259313;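 active = melting temperature shift of at least 10% of the positive control shift, at one fixed dose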
# CRFBP-R2 block = blocks CRF-induced signaling of the CRF-BP/CRF-R2 complex | HEK293 CRF-R2/CRF-BP, CRF-induced calcium fluorescence | inhibition, % at 11.8 µM | 350,000 compounds, 0.59% hits;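 active = inhibition of the ligand-induced calcium signal above about 50% at the single tested concentration, limit read from the data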
# TMEM16A inh = mouse TMEM16A channel inhibition, primary screen; HEK293 TMEM16A/YFP iodide influx fluorescence, ionomycin; AID 588511; Q8BHY3; normalized B-score (activity score, 25-100; higher = stronger inhibition) at 10 µM; 310,000 compounds, 1.2% hits;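 active = ratio plate-corrected score three or more library SD toward inhibition, starting fluorescence score within five deviations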;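 note: score derived from kinetic fluorescence span divided by baseline fluorescence per well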
# MPTP counter = membrane potential counter-screen of mitochondrial pore inhibitors | shares compounds with MPTP block | isolated mitochondria, Rhodamine 123 fluorescence | inhibition, % at 10 µM | 5,000 compounds, 78% hits; in the data active = inhibition above about 22%
# MPTP swell DR = MPTP inhibition, dose response swelling confirmation; shares compounds with MPTP block; isolated mitochondria swelling, absorbance; IC50, µM; 780 compounds, 58% hits; AID 651561; in the data active = IC50 below about 20 µM
# MPTP counter DR = counter-screen for mitochondrial permeability transition pore inhibitors, dose response; shares compounds with MPTP block; 780 compounds, 49% hits; IC50, µM; isolated mitochondria counterscreen, fluorescence read-out; in the data active = IC50 below about 80 µM
# Hits are given with their value; 0 = inactive; - = no result given. Most compounds without a hit are left out; they make up all but 5.1% or so of the library.
SMILES,MPTP block,CRFBP-R2 agonist,ANO1 activ,GRIN3A LBD mod,CRFBP-R2 block,TMEM16A inh,MPTP counter,others
CC(N=c1ccccn1C(=O)Nc1cccc(C(F)(F)F)c1)c1ccco1 (stereo unspecified),90.1,0,0,0,0,0,83.6,
COC(=O)c1c(Cc2ccccc2Cl)c[nH]c1C,54.7,0,0,0,0,0,24.2,
CCCCc1c(-c2ccccc2)ncn1CCc1ccccc1OC,0,-,-,-,-,-,-,
C1=C(c2ccc(-c3ccccc3)cc2)Nc2ncnn2C1c1ccco1 (stereo unspecified),58.1,208.3,0,0,0,-,0,
Oc1ccccc1/C=N/NC(=S)NC1CC2CC1C1C=CCC21 (stereo unspecified),59,0,0,0,0,0,54,
Oc1oc(-c2ccccc2)nc1/C=N/c1ccccn1,0,0,0,0,0,0,-,
Cc1c(O)ccc(/C(Cc2ccc3ccccc3n2)=N\O)c1O,73,0,0,0,0,0,35,
CCN(CC)c1ccc2cc(/C(N)=N/NC(=O)c3cccs3)c(=O)oc2c1,-,-,-,-,-,0,-,
S=C(NCc1ccc(Cl)cc1)Nc1ccncc1,98,0,0,0,0,0,103,
O=[N+]([O-])c1ccc(O)c(/C=N/n2cnc3ccccc32)c1,69,0,0,0,0,25,79,
COC(=O)c1ccc2c(=O)n(CCCCCC(=O)N3CCN(c4ccccc4)CC3)c(=O)[nH]c2c1,64,0,0,0,0,0,46,
CC(C)(C)CC(C)(C)NCC(O)COc1c(F)cc(Br)cc1F (stereo unspecified),102,0,0,0,0,0,0,MPTP swell DR=7.1;MPTP counter DR=57
COCC(C)N=C1NN=C(c2cc(C)n(Cc3ccccc3Cl)c2C)CS1 (stereo unspecified),79,0,0,0,0,0,83,
Cc1nc(N)nc(N)c1/C=C/C(C)(C)c1ccc(Cl)cc1,97,0,0,0,0,-,91,
CC(C)(C)C(=O)NC(=S)NNC(=O)c1ccc(-c2ccccc2)cc1,94,163,-10,0,0,100,23,
CCOCCCNCc1cn(-c2ccc(F)cc2F)nc1-c1ccccc1C,57.8,0,0,0,0,0,0,MPTP swell DR=14.6;MPTP counter DR=60.4
COc1ccc(CN(C)C(=O)C(Cc2ccccc2)NC(=O)c2ccccc2)c(OC)c1 (stereo unspecified),0,0,0,0,0,0,-,
O=C(NCc1ccccc1)C(c1cccs1)N(C(=O)c1csnn1)C1CC1 (stereo unspecified),0,0,0,0,0,0,-,
CC(C)(C)C(=O)NC(=S)NNC(=O)c1ccc(Cl)cc1Cl,76,129,0,0,0,100,0,
O=C(Nc1ccc(Cl)cc1)Nc1nc(-c2ccccc2O)cs1,98.8,0,0,26.1,0,0,67.0,
CCOc1ccc(OCCC(=O)NNC(=O)c2cc(OC)c(OC)c(OC)c2)cc1,0,0,0,0,0,0,-,
Cc1cccc(C)c1NC(=O)C1c2ccccc2OCC(=O)N1CCc1c[nH]c2ccccc12 (stereo unspecified),0,-,-,-,-,-,-,
Cc1nn(-c2nc3ccccc3s2)c(N)c1-c1ccccc1,0,0,0,0,0,0,-,
N=c1sccn1CC(=O)Nc1cc(Cl)ccc1Oc1ccccc1,0,0,0,0,0,0,-,
CCN1C(=O)c2cccc3c(S(=O)(=O)Nc4ccccc4)ccc1c23,0,0,0,0,0,0,-,
SMILES,MPTP block,CRFBP-R2 agonist,ANO1 activ,GRIN3A LBD mod,CRFBP-R2 block,TMEM16A inh,MPTP counter,others
O=[N+]([O-])c1ccc(NC(=S)NCCc2ccccc2)cc1,86.6,0,0,34.6,0,100,88.2,
CC(C)Nc1ncnc2ccc(Br)cc12,59,0,0,0,0,0,38,
S=C(Nc1ccc(Cl)cc1)Nc1cccc2cnccc12,102,0,0,0,0,0,93,
Cc1cccc(NC(=O)NNS(=O)(=O)c2ccc(F)cc2)c1,0,0,0,0,0,0,-,
COc1ccc(-c2csc(NC(=O)C3CCN(c4ncnc5sc(C)c(C)c45)CC3)n2)cc1OC,88,0,0,0,0,0,65,
N#Cc1ccc(C(=O)OCC(=O)Nc2cccnc2Cl)cc1,0,0,0,0,0,-,-,
CC(NC(N)=O)C(=O)Nc1ccc(Cl)c(S(=O)(=O)Nc2ccc(Cl)cc2)c1 (stereo unspecified),0,0,0,0,0,0,-,
COc1cc(CNCCO)cc(Br)c1OCc1ccccc1Cl,0,0,0,0,0,0,-,
NCc1csc(NC(=O)Nc2cccc(Cl)c2)n1,0,-,-,-,-,-,-,
Cc1cc(Cl)ccc1NC(=S)NCc1ccccc1Cl,93,0,0,0,0,0,84,
COC(=O)c1cc(NC(=O)c2cc(-c3ccc(C(F)(F)F)cc3)oc2C(F)(F)F)ccc1N1CCOCC1,88.2,0,0,0,0,0,68.5,
O=C(CC1C(=O)NCCN1Cc1ccccc1C(F)(F)F)NCCn1cccn1 (stereo unspecified),0,0,0,0,0,0,-,
COc1ccc2nc(-c3ccc(N)cc3)[nH]c2c1,0,0,0,0,0,0,-,
Cc1ccc(C)c(S(=O)(=O)Nc2ccccc2C(=O)Nc2cc(C)on2)c1,58,0,0,0,0,0,70,
CCN(CC)c1ccc(/C=C(/C#N)c2nc3ccc(C)cc3[nH]2)c(OC(C)C)c1,83,176,0,0,0,0,52,
C=CCNC(=S)Nc1ccccc1-c1nnc2n1CCCCC2,0,0,0,0,0,0,-,
C=CCc1cccc(/C=N/NC(=O)C(C)Nc2ccc(C)cc2)c1O (stereo unspecified),79.7,0,0,0,0,0,62.1,
COC(=O)c1cc(=O)nc(NN=C2c3ccccc3-c3ccccc32)s1,57.8,-,-,-,-,-,51.0,
CN(CC(=O)Nc1cc(S(=O)(=O)N2CCCC2)ccc1Cl)Cc1ccc2c(c1)OCO2,0,0,0,0,0,-,-,
COc1ccc(NC(=O)CC(C)NCCCN2CCCC2=O)cc1 (stereo unspecified),0,0,0,0,0,0,-,
O=C(Cc1cccs1)Nc1ccccc1F,0,0,0,0,0,0,-,
Fc1cccc(-c2cc3nc(-c4ccccc4)cc(N4CCC5(CC4)OCCO5)n3n2)c1,0,0,0,0,0,0,-,
O=S(=O)(c1ccc(NC(=S)NCCc2ccccc2)cc1)N1CCOCC1,66.6,0,0,23.9,0,0,85.1,
Cc1ccc2sc(N(CCCN(C)C)C(=O)c3ccc(S(=O)(=O)N(C)C)cc3)nc2c1C,0,0,0,0,0,0,-,

# Screening data as filed in PubChem.
